Among the data in PubChem BioAssay (NCI) are growth values, retold here.

Compounds without any hit were thinned out: in the full panel of roughly 83,000, 20% have a hit.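 96-well plates, one dose, 48 hours. Percent growth reported; active if below 10.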 Values without a mark were called inactive. Activity calls are given as the source filed them.

The test system of this experiment is IGROV1 ovarian. Description: NCI-60 one-dose screen, 48 h (100 = growth as untreated, 0 = no growth, -100 = all killed). The settings on record: 10 µM unless noted. As to the method:
Growth inhibition of the IGROV1 human tumor cell line is measured as a screen for anti-cancer activity. Cells are grown in 96 well plates and exposed to the test compound for 48 hours. Compounds are tested at a single concentration, which is 10^-5 M for most compounds. The reported endpoint is percent growth (GI% or GIPRCNT), where numbers from 0 - 100% represent growth inhibition, and numbers from -100% - 0 represent cell death. For example, a value of 40 represents 60% growth inhibition. A value of 0 means no net growth occurred over the course of the experiment. A value of -40 indicates 40% of cells at the beginning of the experiment died by the end of the experiment. A value of -100 means all cells are dead at the end of the experiment.
NCI-60 Human Tumor Cell Lines Screen was performed using the standard one-dose NCI protocol, which is described in more detail at https://dtp.cancer.gov/discovery_development/nci-60/default.htm.
Compounds with GIPRCNT values below 10 were considered active. Activity score was based on GIPRCNT using the following formula: […]
Score is 0 for GIPRCNT values of 100 or above, 50 for GIPRCNT values of 0, and 100 for GIPRCNT values of -100.
On to `CN(C)c1ccc(/C=N/Nc2nc(N/N=C/c3ccc(N(C)C)cc3)nc(N3CCOCC3)n2)cc1`, for which the growth is 94.6%.

For the compound `Cc1ccc(NC(=O)c2cccc(CN3CCN(C)CC3)c2)cc1Oc1ccc(-c2[nH]nc3ncnc(N)c23)cc1`, the growth is 63.3%.

Consider `C/C(=C(/c1ccc(O)cc1)c1ccc(OCCN(C)C)cc1)c1ccc(Cl)cc1`, for which the growth is 58.1%.

In the case of `COc1ccc(NC(=O)[C@H](C)NC(=O)OC(C)(C)C)cc1C(=O)Nc1cccc(-c2cc(=O)c3c(OC)c(OC)c(OC)cc3o2)c1`, the growth is 11.5%.

As for `O=C(NNc1nc2cc(F)c(F)cc2n2cccc12)c1ncccn1`, the growth was 20.5%.

Consider `C=CCn1c(SCC(=O)Nc2ccc(OC)cc2)nnc1-c1ccc(Cl)cc1`, for which the growth is 89.8%.

`NS(=O)(=O)c1ccc(-n2cc(CC=O)nn2)cc1`: the growth was 102%.

Regarding `Cn1cc(-c2nn3cc(-c4cccnc4)nc3s2)c2ccccc21`, the growth is 40.2%.

On to `O=C(CCCCCCN1CC(=O)N2[C@@H](c3cccc(Cl)c3)c3[nH]c4ccccc4c3C[C@H]2C1=O)NO`, for which the growth was 4.61% (active).

Turning to `O=C1CC2(CCOCC2)Oc2ncccc21`, the growth is 8.85% (active).

For `CN1CCN(Cc2ccc(NC(=O)c3cncc(C#Cc4[nH]nc5ncncc45)c3)cc2C(F)(F)F)CC1`, the growth was 38.2%.

In the case of `O=C(Nc1cc(F)cc2cccnc12)c1cnc(N2CCOCC2)cn1`, the growth is 25.5%.

Consider `CC1CCN(S(=O)(=O)c2ncsc2-c2ccccc2)CC1`, for which the growth is 94.2%.

Turning to `CC(=O)NC(C)(C)C(=O)N[C@@H](C)C(=O)NC(C)(C)C(=O)N[C@@H](C)C(=O)NC(C)(C)C(=O)N[C@@H](C)C(=O)N[C@@H](CCC(N)=O)C(=O)NC(C)(C)C(=O)N[C@H](C(=O)NC(C)(C)C(=O)NCC(=O)N[C@@H](CC(C)C)C(=O)NC(C)(C)C(=O)N1CCC[C@H]1C(=O)N[C@H](C(=O)NC(C)(C)C(=O)NC(C)(C)C(=O)N[C@@H](CCC(N)=O)C(=O)N[C@@H](CCC(N)=O)C(=O)N[C@H](CO)CC1CCCCC1)C(C)C)C(C)C`, the growth was 49.3% [5 µM].

Regarding `Cn1c2ccc(Br)cc2c2c3c(c4c5cc(F)ccc5oc4c21)C(=O)N(O)C3=O`, the growth is 63.5%.

On to `C#C[C@]1(O)CC[C@H]2[C@@H]3CC=C4c5sc(Nc6cc(Cl)ccn6)nc5CC[C@]4(C)[C@H]3CC[C@@]21C`, for which the growth was 40.1%.

In the case of `Nc1ccc(-c2nnc(SCc3ccc(O)c4ncccc34)o2)cc1`, the growth is 0.429% (active).

With `Nc1cc(F)ccc1NC(=O)c1ccc(NC(=O)C/C=C/c2cccnc2)cn1`, the growth is 13.8%.

Consider `CC(=O)NC(C)(C)C(=O)N1CCC[C@H]1C(=O)NC(C)(C)C(=O)N[C@@H](C)C(=O)NC(C)(C)C(=O)NC(C)(C)C(=O)N[C@@H](CCC(N)=O)C(=O)NC(C)(C)C(=O)N[C@H](C(=O)NC(C)(C)C(=O)NCC(=O)N[C@@H](CC(C)C)C(=O)NC(C)(C)C(=O)N1CCC[C@H]1C(=O)N[C@H](C(=O)NC(C)(C)C(=O)NC(C)(C)C(=O)N[C@@H](CCC(N)=O)C(=O)N[C@@H](CCC(N)=O)C(=O)N[C@H](CO)Cc1ccccc1)C(C)C)C(C)C`, for which the growth was 46.4% [4.25 µM].

Regarding `Cn1cc(-c2nn3cc(-c4ccncc4)nc3s2)c2cc(Cl)ccc21`, the growth is 17.2%.

Regarding `O=S(=O)(Nc1ccc(C2CC2)cc1)c1ccc(-c2cnc(C3CC3)o2)cc1`, the growth is 58.2%.

Consider `O=C1c2c(c3c4cccnc4[nH]c3c3ccc4ccccc4c23)C(=O)N1CCN1CCCCC1`, for which the growth is 42.8%.

For the compound `COc1cc(/C=N/n2cnc3oc(-c4ccccc4)cc3c2=N)cc(CN2CCCCC2)c1O`, the growth was -82.5% (active).

Turning to `Oc1ccc(CSc2nnc(-c3cnccn3)n2-c2ccccc2)c2cccnc12`, the growth was 16.3%.

With `C/C(=C(/C)C1CC1CCN(C(=O)c1ccccn1)S(=O)(=O)c1ccc(C)cc1)C1CCCCC1` (stereo not given), the growth is 103%.

In the case of `CS(=O)(=O)c1nccc(-c2c(-c3ccc(F)c(OCc4ccccc4)c3)nc3sccn23)n1`, the growth is 101%.

As to `O=C(CCCCCCN1CC(=O)N2[C@@H](c3cccc(Br)c3)c3[nH]c4ccccc4c3C[C@H]2C1=O)NO`, the growth is 2.39% (active).

Consider `NS(=O)(=O)Oc1ccc2nc(Nc3ccc(F)c(F)c3)ccc2c1`, for which the growth was 94.4%.

For the compound `Cc1cccc(NC(c2cc3cccc4ccc5cccc2c5c43)c2nnnn2C(C)(C)C)c1C` (stereo not given), the growth is 73.6%.

As for `CCCCCCCCNC(=O)c1ccc(Cn2c(CCCC)nc3c(N)nc4ccccc4c32)cc1`, the growth was -37.8% (active).

On to `CC(C)C(=O)Nc1ccc(-c2nc(-c3cccc(O)c3)c(-c3ccnc(Br)c3)[nH]2)cc1`, for which the growth was 59.4%.

Take `O=C(Cn1cc(CN2C(=O)c3ccc([N+](=O)[O-])cc3C2=O)nn1)Nc1ccc(F)cc1Cl`: the growth was 100%.

Take `CC(C)(C)n1nnnc1C(Nc1nccs1)c1cc2cccc3ccc4cccc1c4c32` (stereo not given): the growth is 85.5%.

Regarding `O=C(COc1ccc(C2SCC(=O)N2c2ccccc2)cc1)c1ccccc1` (stereo not given), the growth was 96.4%.

As for `Nc1c(C(=O)c2ccccc2)sc2nc(-c3cnccn3)cc(-c3cccs3)c12`, the growth is 97.4%.

Regarding `Clc1ccc(-c2csc(Nc3cccc(Nc4csc(-c5ccc(Cl)cc5)n4)c3)n2)cc1`, the growth is 50.6%.

As for `O=c1c2ccccc2nc(COc2ccccc2)n1/N=C/C=C/c1ccccc1`, the growth is 90.2%.

For the compound `CC1(C)CC[C@]2(C(=O)N3CCCNCC3)CC[C@]3(C)C(=CC[C@@H]4[C@@]5(C)CCC(=O)C(C)(C)[C@@H]5CC[C@]43C)[C@H]2C1`, the growth is 117%.

For the compound `CC(=O)Nc1nc2c(s1)C1=CC[C@H]3[C@@H]4CC[C@H](C(C)=O)[C@@]4(C)CC[C@@H]3[C@@]1(C)CC2`, the growth was 99.1%.

As for `NC(=O)c1c(NC(=O)c2cccc(OC(F)(F)F)c2)sc2c1CCC(=O)C2`, the growth was 36.4%.
